Only some compounds are listed: those with a hit (about 0.9% of all), similar ones and a draw of the others.
GPT2 inh: Primary qHTS assay for inhibitors of Glutamate pyruvate transaminase 2 (GPT2). AID 1671188, 2021. 0.25% of 100,000 active. Recombinant GPT2, coupled pyruvate oxidase/HRP Amplex Red fluorescence. Potency, µM (highest dose often 57.7 µM), inactives show top-dose activity change, negative = inhibition, hits mostly inhibitors; note: potency is the fitted concentration of half-maximal effect; nearly all actives have a fitted effect of over 60% in size
Target sequence (Q8TD30 whole entry, looked up): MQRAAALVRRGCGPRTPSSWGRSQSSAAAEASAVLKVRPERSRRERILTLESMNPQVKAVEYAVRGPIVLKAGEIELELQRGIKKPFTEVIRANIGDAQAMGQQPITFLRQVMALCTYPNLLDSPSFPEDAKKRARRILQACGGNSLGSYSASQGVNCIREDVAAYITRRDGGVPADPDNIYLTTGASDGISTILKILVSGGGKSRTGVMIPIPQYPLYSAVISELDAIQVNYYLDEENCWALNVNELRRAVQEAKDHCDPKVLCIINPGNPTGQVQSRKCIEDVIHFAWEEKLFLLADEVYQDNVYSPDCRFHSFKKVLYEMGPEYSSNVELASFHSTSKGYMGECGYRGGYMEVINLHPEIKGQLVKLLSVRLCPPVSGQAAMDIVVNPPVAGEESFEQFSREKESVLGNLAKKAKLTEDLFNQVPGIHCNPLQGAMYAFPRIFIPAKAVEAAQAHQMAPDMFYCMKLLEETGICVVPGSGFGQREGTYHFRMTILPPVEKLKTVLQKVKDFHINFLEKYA
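GPT2 10ng/uL, a-KG 250uM, L-Ala 2mM, HEPES pH7.5 + 0.0001% Tween; 30 min RT. Then Amplex mix (PO/HRP/ThPP), 30 min RT dark, fluorescence. AOA 50uM used as positive control.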
SNCA expr inhib: Primary qHTS assay for inhibitors of alpha-synuclein gene (SNCA) expression; AID 1671194, 2021; Potency, µM (top dose mostly 57.2 µM), for inactives: at the highest dose activity change, negative = inhibition, hits mostly inhibitors; HEK-293 SNCA-luciferase knock-in, luminescence, 24 h; 0.17% of 140,000 active;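 note: potency is the fitted concentration of half-maximal effect; plate controls were DMSO cells for no effect and cell-free wells for full effect; nearly all actives have a fitted effect of over 45% in size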
IP6K1 inhibitor: Primary qHTS assay for small molecule inhibitors of Inositol hexaphosphate kinase 1 (IP6K1) | IP6K1 kinase, ADP-Glo luminescence, 2 h; active compounds read low | AID 1645851, 2021 | activity change, % (series mostly up to about 58 µM) | Inositol hexakisphosphate kinase 1 (Homo sapiens), Q92551 | 0.81% of 140,000 active; in the data active = activity change below about -25%
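ADP-Glo luminescence measures ADP made by human IP6K1 during a 2 h RT reaction with ATP/IP6 (mix at 1.3 mM/130 uM); top library doses 57.5 and 19.1 uM final.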
HEK293 viab: GF-AFC viability counterscreen for inhibitors of alpha-synuclein gene (SNCA) expression; 0.12% of 150,000 active; Potency, µM (doses to about 57.1 µM), for the others: at the highest dose activity change, negative = cytotoxicity, usual class: cytotoxic; HEK-293-SNCA-luc viability, GF-AFC fluorescence, 24 h; AID 1671193, 2021;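 note: potency is the fitted concentration of half-maximal effect; 0% = DMSO-treated cells and -100% = medium-only wells without cells; nearly all actives have a fitted effect of over 30% in size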
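HEK-293-SNCA-luc cells (1500/well) plated 24 h, then exposed 24 h to a dilution series; GF-AFC added 30 min at 37C, fluorescence 405/540 nm; normalised to medium-only and DMSO wells, Hill fit.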
Active calls of the source: *; i = inactive; u = inconclusive; x = no result shown; ! = a repeat was not active; [ ] = dose if it differs, or a comment. Unless noted, calls come from the whole dose curve; as a rule, active = well fitted curve in the direction sought with a large enough effect; inconclusive = small, poorly fitted or top-dose-only effect, or another doubt; inactive = no such curve, though single readings can be large; an effect the other way counts as inactive or inconclusive. Unless noted, % is set by controls: 0 for no effect and ±100 for the full control effect.

SMILES | GPT2 inh | SNCA expr inhib | IP6K1 inhibitor | HEK293 viab
CCCNC(=O)CCC1CCN(c2cc(NCCC)ncn2)CC1 | i | 3.2µM* | 18 | -1%
O=c1c(O)c(-c2ccc(O)cc2)oc2cc(O)cc(O)c12 | 24µM* | 2% | x | -17%
COc1ccc(-c2ccc3nc(-c4ccccc4)oc3c2)c(OC)c1OC | -19% | -11% | 12 | 14%
O=C(NCc1cccc(F)c1)C1CCCCN1Cc1ccc(-c2cccs2)cc1 (centres undefined) | -4% | 4% | -7 | 0%[12.5 µM]
O=C(Nc1ccccc1)c1nc2c(o1)CCN(Cc1cccs1)CC2 | 5%[88.5 µM] | 11µM* | -17 | -2%[87.6 µM]
O=C(CC1CCCCN(Cc2ccccc2)C1=O)NCc1ccccc1 (centres undefined) | i | u | 5 | 0%
Cc1cccc(C(=O)Nc2ccc(S(=O)(=O)N(Cc3ccccc3)c3ccccc3)cc2)c1 | x | 20% | -11 | 5%
Cn1nnnc1SCCNCc1ccc(OCc2ccccc2Cl)cc1 | x | 57% | 6 | -7%
O=C(O)CCC1CCN(c2cc(NC3CC3)ncn2)CC1 | i | 1.1µM* | 2 | -6%
CS(=O)(=O)c1oc(-c2ccc(F)cc2)nc1S(=O)(=O)c1ccc(Cl)cc1 | x | 9% | -10 | -6%
COC(=O)NCCNC(=O)c1ccc(-c2cccc(OC)c2)cc1 | x | x | -1 | x
C#CCNC(=O)c1nc(-c2c(C)cccc2C)c2ccccn12 | 3%[88.5 µM] | 23%[87.6 µM] | 5 | 7%[87.6 µM]
CCCNc1cc(N2CCC(CCC(=O)NCC)CC2)ncn1 | -2% | 2.5µM* | 12 | -15%
O=[S+]1([O-])NCC2(CCN(CC3CCCCC3)CC2)Oc2ncccc21 | 1% | 4% | 9 | 0%
CC1CCN(CCNC(=O)c2ccc(Cn3c(SCc4ccccc4)nc4cccnc43)cc2)CC1 | x | 5% | 23 | 10µM*
Cc1ccc(-n2ncc(C(=O)NCc3cccs3)c2C2CCN(C(=O)OC(C)(C)C)CC2)cc1C | x | u | 22 | u
C=CC(=O)Nc1cccc(Sc2nc(Nc3ccc(N4CCN(C)CC4)cc3)ncc2Cl)c1 | -17% | -3% | -5 | u
Cc1ccc(-n2nc3c(=O)n(CCCC(=O)NC(C)c4ccccc4)nc(C)c3c2C)cc1 (centres undefined) | x | 28µM* | 0 | 2%
CCOC(=O)c1ccc(N2C(=O)c3n[nH]c(-c4ccco4)c3C2c2ccc(OCC)cc2)cc1 (centres undefined) | x | 20µM* | 24 | u
Cc1c(-c2ccccc2F)[nH]c2ccc(CNC(=O)Cn3ccc(=O)[nH]c3=O)cc12 | i | 50% | -3 | -10%
CCCOc1ccc(-c2nc3ccc(Br)cc3c(=O)o2)cc1 | x | 60% | -16 | 24%
NCc1cccc(-c2ccc(F)cc2F)c1 | i | 30%[87.6 µM] | -3 | -1%[87.6 µM]
Cc1cccc(C2CN(C)CCc3c2cc(O)c(O)c3Cl)c1 (centres undefined) | 7.1µM* | -22% | x | -12%
COc1cc(Br)c(Nc2nc(-c3c(C)nc4ncccn34)cs2)c(Br)c1 | -12% | x | -13 | 6µM*
CCn1c2ccccc2c2cc(CN3CCN(Cc4ccc(Cl)cc4)CC3)ccc21 | x | u | -20 | 5%
SMILES | GPT2 inh | SNCA expr inhib | IP6K1 inhibitor | HEK293 viab
O=C(c1ccc(Cl)nc1)N1CCCC(C(=O)N2CCCC(c3nc4ccncc4[nH]3)C2)C1 (centres undefined) | i | -7% | -1 | -5%
Cc1ccc(NC(=O)N2CCC(n3cnnc3C3CC3)C2)c(Cl)c1 (centres undefined) | 2% | 13% | 17 | 9%
CC1=C[C@@H](CNCc2ccccc2F)[C@H](C(C)C)C[C@H]1Cc1nc2c(C)cccc2[nH]1 | 2%[88.5 µM] | u | 0 | u
CNCC[C@H](Oc1cccc2ccccc12)c1cccs1 | 9.7µM*! | 12% | 7 | -13%
O=C1CCN(S(=O)(=O)c2ccccc2)CCCN(Cc2ccc(C(F)(F)F)cc2)CCN1 | 0% | -4% | 8 | -2%
CO[C@H]1C=CC=C(C)C(=O)NC2=CC(=O)C(NCCN(C)C)=C(C[C@@H](C)C[C@H](OC)[C@@H](O)[C@@H](C)C=C(C)[C@@H]1OC(N)=O)C2=O | 31µM* | 0.054µM* | x | u
CC(C)N1[N]C(=C2C=c3cc(O)ccc3=N2)c2c(N)ncnc21 | 0.61µM* | -26% | x | u
CN(C)c1ccc(C(=C2C=CC(=[N+](C)C)C=C2)c2ccc(N(C)C)cc2)cc1 | 5% | u | -58* | u
CS(=O)(=O)N(Cc1ccccc1)c1ccc(C(=O)Nc2cccc(Cl)c2)cc1 | x | -14% | -5 | 6.3µM*
C=C(C)C(=O)O[C@H]1C[C@@](C)(O)C2(O)CCC(C)(/C=C3/OC(=O)C(COC)=C31)O2 (some centres undefined) | i | x | 2 | 15µM*
CN(Cc1ccccc1)c1ccc2cc(S(=O)(=O)N3CCCCC3)ccc2n1 | x | 25µM* | -1 | 3%
O=C1[C@H](Cc2ccc(O)cc2)N2C(=O)CCN(C(=O)NCc3ccccc3)[C@H]2CN1Cc1cccc2ccccc12 | i | u | x | 24µM*
O=C1c2ccccc2C(=O)c2c(NCCc3ccc(O)cc3)ccc(NCCc3ccc(O)cc3)c21 | 2% | u | x | 28µM*
COc1ccc(C(=O)Nc2cc3c(cc2C(=O)c2ccccc2Cl)OCCO3)cc1 | x | u | 2 | 3%
Cc1nn(C(=O)c2ccccc2)c(C)c1Sc1ccc(Cl)cc1 | x | u | -11 | 20µM*
O=C1NCCCCCCN(C(=O)COc2ccccc2)[C@H]2C[C@H](c3nc(-c4cnccn4)no3)C[C@@H]12 | -5% | -19% | 5 | -17%
COc1cccc(CNC(=O)c2ccc3nnc(-c4c(C)cccc4C)n3c2)c1 | -8% | 22% | 5 | u
CCCN1CCCCC12Cc1ccccc1CN(C(=O)CC)C2 (centres undefined) | 2% | -1% | -5 | -14%
CCOc1ccc(NC(=O)c2c(NCc3cc(OC)c(OC)cc3OC)sc3c2CCCC3)cc1 | x | 2% | -30* | -5%
CCOc1ccc(C(=O)c2oc3ccccc3c2NC(=O)c2cc(-c3ccc(Cl)cc3)on2)cc1 | x | -14% | 4 | 8%
Cc1cccc(N(C)C(=O)Cn2c(N3CCc4ccccc4C3)nc(C)cc2=O)c1 | -3% | u | 18 | 11µM*

High-throughput results: PubChem BioAssay, National Center for Advancing Translational Sciences (NCATS)
